The panel holds about 83,000 compounds, 20% with a hit somewhere; the sample as a whole holds those more often.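 Cell lines were cultured in 96-well plates, exposed to a single compound concentration, and assessed for percent growth 48 hours later.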 Values without a mark were called inactive. Calls of active or inactive are those of the source. The calls were made as follows: active = growth percent below 10; inactive = the rest.
What was measured:
Assay in all cases: NCI-60 one-dose screen, 48 h (100 = growth as untreated, 0 = no growth, -100 = all killed)
Conditions in all cases: 10 µM unless noted
[1] = test system: T-47D breast
[2] = test system: MDA-MB-435 melanoma
[3] = test system: SW-620 colon
[4] = test system: MCF7 breast
[5] = test system: HCT-116 colon
[6] = test system: HCC-2998 colon
[7] = test system: KM12 colon

SMILES	growth [1]	growth [2]	growth [3]	growth [4]	growth [5]	growth [6]	growth [7]
CCCOc1nc(SCCC)nc2c1cnn2-c1ccccc1	115%	104%	103%	101%	105%	99.6%	105%
COc1ccc(NC(=O)c2sc3nc(C)c(C(=O)c4ccc(OC)cc4)cc3c2N)cc1	59.6%	-26.2% (active)	34.9%	25.3%	21.8%	89.4%	46.9%
CNC(=O)c1c(NC(=O)c2ccc(C(C)C)cc2)sc2c(CN(C)C)c(O)ccc12	80.6%	89.8%	17.2%	68.6%	46.1%	55.4%	66.2%
COc1cc2nnn3c4ncccc4c(N=O)c3c2cc1OC	51.8%	90.5%	46.3%	21.4%	28.9%	106%	
COc1ccccc1/C=N/NC1=NC2C(N1)N(C)C(=O)N2C (centres undefined)	101%	103%	99.3%	99.7%	107%	101%	105%
COc1cccc(NC(=O)c2cccc(-c3cc(=O)c4c(OC)c(OC)c(OC)cc4o3)c2)c1	44.4%	81.2%	89.6%	87.7%	60.7%	87.8%	53.7%
O=C(O)CCCCCCCCCCCCCCC(=O)O	110%	109%	109%	97%	107%	101%	102%
O=C1CCC(NC(=S)Nc2ccccc2)N1 (centres undefined)	103%	109%	107%	97.3%	97.6%	98.7%	98%
CSc1nnc2c(=O)n(C)c(=O)n(C)c2n1	97.5%	95.2%	96.1%	97.8%	106%	105%	93.6%
O=C(O)c1cn(C2CC2)c2cc(N3CCN(C(=O)C[n+]4cccc5ccccc54)CC3)c(F)cc2c1=O	74%	59.5%	-17.2% (active)	45.2%	23.7%	106%	92.3%
CC1=NNC(=O)C1CCC(=O)N/N=C(\C)c1ccc2ccccc2c1 (centres undefined)	146%	86.5%	103%	98.9%	92.7%	107%	98.9%
Fc1cc(C2=NNC(c3ccc[nH]3)C2)ccc1-n1ccc(C(F)(F)F)n1 (centres undefined)	76.7%	98.7%	98.8%	83.3%	98.7%	104%	65.6%
COc1ccc(-c2nc(N/N=C/c3ccco3)nc(N3CCOCC3)c2C#N)cc1	54.2%	91.7%	89.8%	35.2%	89.1%	92.2%	86.7%
O=C1Nc2cc(-c3ccncc3)ccc2/C1=C/c1ccc[nH]1	-20.9% (active)	100%	105%	21%	57.2%	72.2%	33.1%
Clc1cc(Cl)cc(N2N=C(c3cccc(Nc4ccncc4)c3)CC2c2ccc(Br)cc2)c1 (centres undefined)	81.1%	-14.7% (active)	-72.1% (active)	-46.4% (active)	108%	-39.9% (active)	-34.3% (active)
Cn1ncc2c(Nc3ccccc3Cl)nc(Cl)nc21	99.7%	113%	126%	104%	99.4%	109%	126%
CO[C@@H]1[C@H](N(C)C(=O)c2ccccc2)C[C@@H]2O[C@]1(C)n1c3ccccc3c3c4c(c5c6ccccc6n2c5c31)C(=O)NC4=O	40.5%	45.9%	18.6%	42%	25.8%	61.9%	21.8%
[2H]C1([2H])NC([2H])([2H])C([2H])([2H])N(c2ccc(Nc3ncc4cc(C(=O)N(C)C)n(C5CCCC5)c4n3)nc2)C1([2H])[2H]	68%	68.7%	42.2%	45%	55.3%	89.9%	54.5%
CN(C)CCCn1c2c(c3ccc(-c4ccn[nH]4)cc3c1=O)C(=O)c1ccccc1-2	43.2%	78.4%	37.1%	9.49% (active)	28.9%	53.8%	18.1%
O=C(N/N=C/c1cccnc1)c1ccccc1Nc1cccc(C(F)(F)F)c1	61.9%	26.2%	84.1%	91.8%	85.9%	101%	88.2%
COc1ccccc1/C=C1\COc2ccc(-c3ccccc3)cc2C1=O	14%	-45% (active)	16.8%	-9.07% (active)	5.64% (active)	51.6%	-32% (active)
CC(=O)CCSc1ccc(OC(C)=O)cc1	91.9%	104%	105%	102%	97%	89.7%	99.9%
O=C(Nc1nc2ccc(C(=O)N3CCN(c4ccc(Cl)c(Cl)c4)CC3)cc2s1)c1ccc(NCCc2ccccc2)c([N+](=O)[O-])c1	84.4%	111%	103%	96.7%	95%	105%	107%
COc1cc(CCNc2nc3cc(N)cc(N)c3nc2-c2ccccc2)cc(OC)c1	-31% (active)	-56.8% (active)	-56.7% (active)	-79.9% (active)	-35.9% (active)	-5.77% (active)	4.39% (active)
CCCCc1ccc(Nc2nnc(SCC(=O)NC(=O)NCC)s2)cc1	128%	104%	102%	101%	93.6%	105%	102%
CC(C)CN(C(=O)c1ccc(Cl)cc1)c1c(N)n(CC(C)C)c(=O)[nH]c1=O	105%	112%	100%	95%	96.2%	106%	102%
COc1ccc(CNCCN2C(=O)c3ccc4c5c(ccc(c35)C2=O)C(=O)N(CCNCc2ccc(OC)cc2)C4=O)cc1	-19% (active)	-71.4% (active)	-88% (active)	-79.2% (active)	-72.4% (active)	-92.3% (active)	-81.8% (active)
COc1cc(C2NC(c3cc(OC)c(OC)c(OC)c3)C(C#N)(C#N)C2(C#N)C#N)cc(OC)c1OC (centres undefined)	96.4%	101%	95.8%	95.5%	91.1%	98.7%	99.5%
NC(=O)c1cccc(-n2ccc3cc(NC(=O)Nc4cc(C(F)(F)F)cc(C(F)(F)F)c4)ccc32)n1	44.7%	50.5%	73.7%	27.2%	38%	88.2%	11.7%
Fc1ccc(C2CC(c3cccc(Nc4ccncc4)c3)=NN2c2cc(Cl)cc(Cl)c2)cc1 (centres undefined)	74.6%	-22.5% (active)	-85.2% (active)	-25.6% (active)	98.8%	19.1%	-35.7% (active)

From PubChem BioAssay (NCI)
